Most compounds without a hit are left out; they make up all but 8.7% or so of the library.
AMA1-RON2 inh – inhibitors of Plasmodium falciparum AMA1-RON2 interaction; 360,000 compounds, 0.2% hits; AlphaScreen AMA1-biotinylated RON2 peptide binding; Potency, µM (titrated, usually from 58.2 µM), for inactives: at the highest dose activity change, negative = inhibition, actives largely listed as inhibitors;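 note: 0% = vehicle wells and -100% = peptide control; nearly all actives have a fitted effect of over 45% in size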
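AMA1 (3D7) with his tag at 25 nM final met compounds first, then biotinylated RON2 peptide at 25 nM; detection used donor plus acceptor beads, 10 µg/mL apiece, read by AlphaScreen after 30 min at room temperature.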
Pf growth 48h – P. falciparum growth inhibition at 48 hours (one generation) | P. falciparum luciferase growth in erythrocytes, 48 h | Potency, µM (titrated, usually from 28.7 µM), inactives show top-dose activity change, negative = inhibition, actives largely listed as inhibitors | 310,000 compounds, 5.9% hits
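Luminescence readout; reporter = integrated firefly luciferase in P. falciparum. RBC culture at 2% hematocrit, 0.1% parasitemia final, 37 C/5% CO2; decreased signal taken as growth inhibition.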
VACV mCherry inh – inhibitors of vaccinia virus infection (mCherry reporter signal) | 310,000 compounds, 0.63% hits | Vaccinia virus mCherry reporter infection, fluorescence | Potency, µM (series often up to 36.5 µM), for inactives: top-dose activity change, negative = inhibition, hits mostly inhibitors; calls by dose curve; tested in A549 cells; note: nearly all actives have a fitted effect of over 35% in size
Vaccinia Venus – inhibitors of vaccinia virus (Venus reporter) | 330,000 compounds, 0.46% hits | Vaccinia virus Venus reporter expression, fluorescence | Potency, µM (doses to about 36.5 µM), for inactives: at the highest dose activity change, negative = inhibition, actives largely listed as inhibitors; calls by dose curve; tested in A549 cells; note: nearly all actives have a fitted effect of over 30% in size
Pf growth 96h – P. falciparum growth inhibition at 96 hour, primary screen for plastid delayed-death inhibitors; 320,000 compounds, 6.9% hits; P. falciparum luciferase reporter growth, 96 h; Potency, µM (titrated, usually from 28.7 µM), inactives show at the highest dose activity change, negative = inhibition, most hits filed as inhibitors; AID 504834
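Parasite growth measured via integrated firefly luciferase reporter in P. falciparum. Infected erythrocytes at 2% hematocrit, 0.05% parasitemia final were treated 96 hours at 37 C under 5% CO2, and luminescence was read.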
The depositor's hits bear a star; i = inactive; u = inconclusive; x = not tested or not shown; [ ] = another dose, or the depositor's remark. Unless noted, calls come from the whole dose curve; as a rule, active = well fitted curve in the direction sought with a large enough effect; inconclusive = small, poorly fitted or top-dose-only effect, or another doubt; inactive = no such curve, though single readings can be large; an effect the other way counts as inactive or inconclusive. Unless noted, % is set by controls: 0 for no effect and ±100 for the full control effect; potency is the fitted concentration of half-maximal effect.

SMILES	AMA1-RON2 inh	Pf growth 48h	VACV mCherry inh	Vaccinia Venus	Pf growth 96h
C/C(=N\NC(=O)c1ccccc1OCCOc1ccccc1)c1ccccc1F	8.4%	11.7µM*	u	-25.0%	u
Cc1ccc(C(=O)Nc2cccc(C(=O)N/N=C/c3ccccc3F)c2)cc1	11.5%	80.0%	u	-29.0%	u
Cc1ccc(CC(=O)CCc2ccccc2)cc1	74.1%	24.8%	i	-11.6%	63.7%
COc1ccc(/C=N/NC(=O)c2ccc(O)cc2)cc1CN1CCCc2ccccc21	u	u	i	-16.6%	2.33µM*
COc1ccc(NC(=O)CSc2nnc(NC(=O)NC3CCCCC3)s2)cc1OC	x	x	-14.9%	-8.7%	x
O=[N+]([O-])c1cc(-c2nc(-c3ccccc3)no2)ccc1NC1CCCCC1	x	x	3.0%	0.8%	x
N#Cc1cnc(=S)n(-c2cc(C(F)(F)F)cc(C(F)(F)F)c2)c1N	-8.8%	x	-4.3%	-11.5%	x
CCC(C(=O)NCc1ccccc1Cl)n1c(=O)c2cccn2c2ccccc21 (stereo not given)	x	x	10.2%	12.5%	x
CCCCCCCN1C(N(C)C)=NC[C@@H]1Cc1ccccc1	8.3%	4.65µM*	-4.3%	-29.1%	u
CC(C)(C)c1ccc(C(=O)NCCCN2CCN(CCCNC(=O)c3ccc(C(C)(C)C)cc3)CC2)cc1	-1.3%[2.32 µM]	u	u	11.2µM*	u
O=C(N/N=C/c1cc(Br)ccc1OC(=O)c1ccc(Br)cc1)c1ccncc1	36.9%	1.65µM*	4.47µM*	u	15.5%
Nc1ncnc2c1ncn2COC(CO)CO	x	x	0.2%	3.0%	x
CCCCNC(=S)Nc1ccc2nc(N3CCN(CC)CC3)cc(C)c2c1	-3.4%	-2.8%[0.00184 µM]	-17.0%	-26.8%	u
COCCNC(=O)c1cnc2sc(N3CCC(C)CC3)nn2c1=O	x	x	-1.3%	-4.9%	x
COc1cc(NC(=O)c2ccnc(N)c2)cc(C(=O)Nc2cccc(C(F)(F)F)c2)c1	-20.9%	2.08µM*	i	-16.3%	1.85µM*
CCOC(=O)c1ccc(N2C(=O)c3n[nH]c(-c4ccco4)c3C2c2ccccc2OC)cc1 (stereo not given)	x	x	u	-29.9%	x
Cc1nc2ccn(Cc3cccnc3)c(=O)c2cc1C(=O)N1CCN(c2ccccc2)CC1	x	x	0.1%	-4.1%	x
CC(=O)Nc1ccc(C(=O)Nc2ccncc2)cc1	1.2%	3.2%	x	x	0.0%
COc1ccc(-c2nnc(Nc3nc4c(OC)cccc4s3)o2)c(OC)c1	3.2%	10.4µM*	u	-23.1%	-36.7%
O=C(NCC1Cc2cccc(-c3cncnc3)c2O1)C1CC1 (stereo not given)	x	x	-3.4%	0.3%	x
COc1cc(C(=O)Nc2sc3c(c2C#N)CCCC3)c(Br)c(OC)c1OC	x	x	u	-24.9%	x
c1cnc2c(c1)ccc1ncccc12	-0.7%	8.5%	x	x	12.8%
CN(c1ccccc1)S(=O)(=O)c1ccc(NC(=O)C2CC2)cc1	-6.1%	33.7%	x	x	6.57µM*
CCCCOc1ccc(S(=O)(=O)Nc2cccnc2)cc1	1.0%	0.0%	-21.3%	18.8%	2.33µM*
CCNC(=O)CC1C(=O)N(c2ccccc2)C(=O)N1CCc1ccc(OC)cc1 (stereo not given)	4.3%	27.5%	x	x	11.7µM*
SMILES	AMA1-RON2 inh	Pf growth 48h	VACV mCherry inh	Vaccinia Venus	Pf growth 96h
COCCNC(=O)c1ccccc1NC(=O)Nc1ccccc1	-1.9%	30.3%	-15.6%	-5.1%	7.38µM*
COc1ccc(NC(=O)CC2C(=O)N(CCc3ccccc3)C(=S)N2Cc2cccnc2)cc1 (stereo not given)	-11.5%	11.7µM*	x	x	13.1µM*
CC1(C)CC(=O)C=C(/C=C/c2ccccc2)C1	-10.3%	u	i	-11.1%	2.08µM*
NC(Cc1ccc(Cl)cc1)c1csc(NC(=O)NCC2CCCCC2)n1 (stereo not given)	55.9%	x	-4.0%	10µM*	x
Cc1ccc(S(=O)(=O)Nc2ccc(O)c3ncccc23)cc1	-49.1%	u	x	x	0.2%
Cc1cc(NCCCn2ccnc2)n2nc(-c3ccc(F)cc3)cc2n1	-4.7%	4.15µM*	i	-18.6%	-3.7%[5.75 µM]
S=C(N/N=C/c1ccc2ncccc2c1)Nc1ccccc1	74.2%	47.1%	7.94µM*	11.2µM*	-15.4%
c1ccc2c(c1)Nc1ccccc1S2	u	12µM*	-10.7%	-2.3%	4.78µM*
COC(=O)CSC1=NS(=O)(=O)c2ccccc21	-9.2%	-10.6%	i	-19.0%	9.6%
CCn1cnc2cc(NCc3ccccc3Cl)ccc21	-29.6%	0.0%	-22.7%	-20.1%	1.47µM*
COC(=O)c1ccccc1NC(=O)CN1C(=O)COc2ccc(Cl)cc21	x	x	-15.9%	-6.8%	x
CCOC(=O)c1c(C2CCN(C(=O)OCC)CC2)nc2ccccn12	-4.2%	x	i	-20.1%	5.22µM*
O=C(NCCCN1CCN(CCCNC(=O)c2cc([N+](=O)[O-])ccc2Cl)CC1)c1cc([N+](=O)[O-])ccc1Cl	-6.6%	4.65µM*	-13.1%	-8.8%	u
CN(c1ccccc1)S(=O)(=O)c1cccc(NC(=O)c2ccc3ncsc3c2)c1	-24.3%	u	-28.4%	-12.7%	10.4µM*
COc1ccccc1N1CCN(C(=O)C(Sc2ccccc2)c2ccccc2)CC1 (stereo not given)	-5.7%	13.1µM*	x	u	7.2%
COc1cccc(OC)c1C(=O)NNC(=O)c1cccc(COc2ccc3c(c2)CCC3)c1	115.1%	2.33µM*	-26.6%	-12.8%	i
CCOC(=O)/C(C#N)=C/c1cn(CCOc2ccccc2)c2ccccc12	-2.7%	13.9%	-7.9%	-4.4%	9.28µM*
CC(C)C(NC(=O)c1ccoc1)c1nnc2n1CCN(C(=O)/C=C/c1ccc(F)cc1)CC2 (stereo not given)	x	x	-15.0%	-14.7%	x
COc1ccc(-n2nc3c(c2NC(=O)CCl)CSC3)cc1	1.5%	0.738µM*	i	3.2%	u

Source: PubChem BioAssay (National Center for Advancing Translational Sciences (NCATS))
